RGS16-Gao: RGS16-Galphao interaction regulator (human); O15492+P09471; bead-based flow cytometry RGS16-Galphao binding, fluorescence; actives lie on both sides; binding response (% of control), % at 10 µM; 220,000 compounds, 0.38% hits; AID 1441;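 note: Galphao activated by GDP with aluminum fluoride before binding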
Target sequence (O15492 whole entry, looked up): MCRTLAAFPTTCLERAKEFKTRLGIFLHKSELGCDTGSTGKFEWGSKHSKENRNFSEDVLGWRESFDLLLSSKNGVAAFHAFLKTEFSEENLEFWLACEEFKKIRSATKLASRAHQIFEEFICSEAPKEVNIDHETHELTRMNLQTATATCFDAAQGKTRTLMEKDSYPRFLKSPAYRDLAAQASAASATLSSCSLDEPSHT
Target sequence (P09471 whole entry, looked up): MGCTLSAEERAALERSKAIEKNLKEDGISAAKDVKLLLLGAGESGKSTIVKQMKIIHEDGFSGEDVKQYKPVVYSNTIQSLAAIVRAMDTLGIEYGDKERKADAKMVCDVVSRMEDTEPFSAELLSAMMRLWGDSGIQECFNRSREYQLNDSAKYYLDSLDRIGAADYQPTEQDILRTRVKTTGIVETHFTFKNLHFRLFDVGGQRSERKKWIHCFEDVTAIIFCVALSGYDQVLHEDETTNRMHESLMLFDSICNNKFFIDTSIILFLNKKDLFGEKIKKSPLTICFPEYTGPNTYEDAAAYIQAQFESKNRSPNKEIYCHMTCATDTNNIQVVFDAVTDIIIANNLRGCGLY
GSH bead fluor: compound fluoresces at 488/530 nm on GSH beads | GSH beads flow cytometry, compound fluorescence 488/530 nm; active compounds read high | fluorescence (KMESF) at 10 µM | 190,000 compounds, 0.25% hits; in the data active = fluorescence above about 89;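 note: glutathione beads carrying GST-tagged Bcl family fusion proteins plus one bare bead set; values are compound well signal with DMSO vehicle wells as background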
Avidin bead fluor: avidin bead compound fluorescence profile. Avidin beads, compound fluorescence 488/530 nm, flow cytometry; active compounds read high. fluorescence (KMESF) at 10 µM. 220,000 compounds, 0.38% hits. AID 1775; in the data active = fluorescence above about 47
RGS8-Gao reg: modulates binding of RGS8 to human Galphao | P09471 | multiplexed bead flow cytometry; actives lie on both sides | response (percent of control binding), % at 10 µM | 220,000 compounds, 0.34% hits | AID 1423; in the data active = response below about 60% or above about 140%; inactive = in between;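 note: Galphao activated as the GDP aluminium fluoride complex binding bead-coupled RGS8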
Target sequence (P09471 whole entry, looked up): as above
RGS4-Gao reg: human RGS4-Galphao interaction regulation; binding response (% of control), % at 10 µM; 220,000 compounds, 0.33% hits; P09471; Multiplexed bead flow cytometry, RGS4-Galphao binding; actives lie on both sides; AID 1415; in the data active = binding response below about 49% or above about 150%; inactive = in between;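 note: fluorescent Galphao activated with aluminum fluoride binding bead-coupled RGS4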
RGS7-Gao: modulates binding of RGS7 to human Galphao | Multiplexed bead flow cytometry; actives lie on both sides | binding response (% of control), % at 10 µM | 220,000 compounds, 0.35% hits; in the data active = binding response below about 49% or above about 150%; inconclusive = no clear call, values can overlap the other calls; inactive = in between;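 note: fluorescent Galphao held in activated GDP-AlF4 state binding bead-coupled RGS7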
RGS-Gao: modulates binding between human RGS4 and Galphao | shares compounds with RGS16-Gao | 1,600 compounds, 99% hits | RGS4–Galpha-o binding response, % at 10 µM | multiplexed bead flow cytometry, RGS–Galpha-o binding;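 note: fluorescently labeled Galpha-o bound to GDP with aluminium fluoride binding biotinylated RGS beads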
Avidin counter: counter-screen: compounds disrupting biotin binding to avidin beads. inhibition, % at 10 µM. shares compounds with RGS16-Gao. 1,700 tested, under 10 active. streptavidin beads, fluorescein-biotin binding, flow cytometry;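 active = inhibition above 50%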;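 note: median green fluorescence of gated singlet beads compared with DMSO control wells; 0% = DMSO wells and 100% = complete loss of bead fluorescence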
RGS8-Gao confirm: RGS8-Galphao interaction regulation, single point confirmation; shares compounds with RGS16-Gao; bead-based flow cytometry RGS8-Galphao binding, fluorescence; actives lie on both sides; binding response (% of control), % at 10 µM; 1,700 compounds, 3% hits; AID 1836; in the data active = binding response below about 72% or above about 130%; inactive = in between;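 note: Galphao activated as GDP AlF4 complex before binding bead RGS8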
RGS7-Gao confirm: confirmation of regulators of human RGS7-Galphao interaction | shares compounds with RGS16-Gao | bead-based flow cytometry RGS7-Galphao binding; actives lie on both sides | response (percent of control binding), % at 10 µM | 1,700 compounds, 7.8% hits | AID 1837; in the data active = response below about 75% or above about 130%; inactive = in between;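 note: fluorescent Galphao activated with GDP and aluminum fluoride binding bead-coupled RGS7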
RGS16-Gao conf: confirmation of regulators of human RGS16-Galphao interaction; shares compounds with RGS16-Gao; AID 1838; 1,700 compounds, 4% hits; bead-based flow cytometry, RGS16-Galphao binding; actives lie on both sides; response (% of control binding), % at 10 µM; in the data active = response below about 74% or above about 130%; inactive = in between;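 note: Galphao activated as the GDP aluminium fluoride complex binding bead-coupled RGS16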
RGS4-Gao confirm: RGS4-Galphao interaction regulation, single point confirmation; shares compounds with RGS16-Gao; RGS4-Galphao binding, multiplexed bead flow cytometry; actives lie on both sides; binding response (% of control), % at 10 µM; 1,700 compounds, 4% hits; AID 1840; in the data active = binding response below about 74% or above about 130%; inactive = in between
RGS19-Gao conf: confirmation of regulators of human RGS19-Galphao interaction; shares compounds with RGS16-Gao; bead-based flow cytometry RGS19-Galphao binding; actives lie on both sides; response (percent of control binding), % at 10 µM; 1,700 compounds, 5% hits; AID 1841; in the data active = response below about 50% or above about 160%; inactive = in between;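 note: 100% = no compound control and 0% = blank background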
* hit, by the source's call; u = inconclusive; x = not tested or not shown; [ ] = another dose, or the depositor's remark. An excerpt weighted towards active compounds, which were near 1.2% of everything screened. Unless noted, the rule behind the calls is not given here.

SMILES	RGS16-Gao	GSH bead fluor	Avidin bead fluor	RGS8-Gao reg	RGS4-Gao reg	RGS7-Gao	Avidin counter	RGS8-Gao confirm	RGS7-Gao confirm	RGS16-Gao conf	RGS4-Gao confirm	RGS19-Gao conf	others
CC(CCc1ccccc1)NC(=O)CSc1nccc(=O)[nH]1 (configuration not stated)	7.1*	43	-2	21*	12*	11*	-1	97	79	91	91	79
O=C(Nc1ccc2c(c1)OCO2)C1CCN(Cc2cnn(-c3ccccc3)c2-n2cccc2)CC1	134	44	3	56*	79	37*	0	98	97	98	97	96	RGS-Gao=79*
COc1cc(OC)cc(C(=O)NC2=NCCS2)c1	102	15	10	95	97	102	x	x	x	x	x	x
COc1ccc(NC(=O)Cn2nnc(-c3ccc(CN4CCOCC4)cc3)n2)c(OC)c1	170	13	6	145*[activator]	149	129	-4	105	106	106	105	98	RGS-Gao=149*
O=C(C(Cc1ccccc1)n1cccc1)N1CCN(Cc2ccccc2)CC1 (configuration not stated)	209	22	3	144*[activator]	113	116	2	99	95	103	97	86	RGS-Gao=113*
Fc1cccc(Cl)c1/C=N/n1c(-c2cccnc2)n[nH]c1=S	1	10	6	59*	88	88	-3	93	113	87	95	87	RGS-Gao=88*
CCCCN1C(=O)/C(=C/C=C2\Oc3ccccc3N2CC)SC1=S	107	16	12	103	102	108	x	x	x	x	x	x
N#CC1=C(N)N(c2ccc(F)cc2)C2=C(C1c1ccc(O)cc1)S(=O)(=O)CC2 (configuration not stated)	81	13	9	86	95	98	x	x	x	x	x	x
Cc1cc(NC(=O)CSc2nc(-c3ccc(F)cc3)cs2)no1	89	15	14	91	87	85	x	x	x	x	x	x
CCSc1nc2ccc(N3C(=O)C4C5C=CC(C5)C4C3=O)cc2s1 (configuration not stated)	101	18	10	103	102	103	x	x	x	x	x	x
CCc1nnc(NC(=O)c2cccnc2SC)s1	102	19	8	99	102	101	x	x	x	x	x	x
Cc1cccc(-n2c(C)cc(C)c(C#N)c2=O)c1	102	14	9	100	98	93	x	x	x	x	x	x
Cc1cc(NC(=O)c2ccc(C#N)cc2)on1	105	12	4	99	99	94	x	x	x	x	x	x
O=C(Nc1ccccc1F)C1CCN(C(=O)Cc2ccccc2)CC1	63	28	2	95	109	104	x	x	x	x	x	x
COc1ccc(S(=O)(=O)N(C)C)cc1NCC(=O)Nc1cccc(C#N)c1	101	11	24	108	104	102	x	x	x	x	x	x
O=C(COC(=O)c1ccncc1)NCc1ccccc1	101	27	16	100	99	99	x	x	x	x	x	x
O=C(NCc1ccccc1)C1CCN(S(=O)(=O)N2CCOCC2)CC1	101	4	18	99	98	100	x	x	x	x	x	x
COc1ccccc1NC(=O)CCC(=O)N/N=C(/C)c1ccc(C)cc1	16*	13	7	80	90	93	2	104	100	104	102	100	RGS-Gao=90*
N#CCCN(C(=O)COc1ccc(Cl)cc1Cl)c1ccccc1	99	10	5	102	101	102	x	x	x	x	x	x
Cc1ccc(C(=O)NCCc2ccc(S(N)(=O)=O)cc2)cc1[N+](=O)[O-]	115	8	14	105	103	107	x	x	x	x	x	x
CC[n+]1c(/C=C/C=C/N(C(C)=O)c2ccccc2)sc2cc(OC)ccc21	143	6	30	93	135	155*[activator]	x	x	x	x	x	x	RGS-Gao=135*
CC(C)=NOc1cc(NC(=O)CCl)cc([N+](=O)[O-])c1	106	13	4	102	101	100	x	x	x	x	x	x
COc1ccc(-n2c(SCC(=O)Nc3cc(C)on3)nc3c(c2=O)SCC3)cc1	355	26	5	166*[activator]	122	117	0	99	92	97	99	100	RGS-Gao=122*
Cc1cc(C)nc(NNC(=O)NC2CCCCC2)n1	-20*	14	-2	2.4*	-11*	-8.8*	0	113	119	119	112	107
CS(=O)(=O)N(CC(=O)Nc1ccc(F)c(F)c1)c1cccc([N+](=O)[O-])c1	103	20	12	101	100	101	x	x	x	x	x	x
SMILES	RGS16-Gao	GSH bead fluor	Avidin bead fluor	RGS8-Gao reg	RGS4-Gao reg	RGS7-Gao	Avidin counter	RGS8-Gao confirm	RGS7-Gao confirm	RGS16-Gao conf	RGS4-Gao confirm	RGS19-Gao conf	others
O=C(CN1C(=O)NC2(CCCC2)C1=O)NCCC1=CCCCC1	27	12	14	31*	37*	29*	-1	101	98	101	99	98
Cn1c(SCC(=O)N/N=C/C=C/c2ccccc2[N+](=O)[O-])nc2ccccc21	97	10	28	100	100	101	x	x	x	x	x	x
NC(CC(=O)O)c1ccc(Br)cc1 (configuration not stated)	179*[activator]	10	5	125	107	105	0	102	103	102	103	104	RGS-Gao=107*
CC(O)C(=O)N/N=C/c1ccccc1C(=O)O (configuration not stated)	102	10	12	105	105	105	x	x	x	x	x	x
CS(=O)(=O)N(CC(=O)NCCSc1ccccn1)c1cccc2ccccc12	147	10	14	111	107	108	x	x	x	x	x	x
CC1=Nc2ccccc2N=C(NC(=O)c2ccccc2)C1c1ccccc1 (configuration not stated)	103	16	9	104	108	u	x	x	x	x	x	x
Cc1ccc(SCC(=O)Nc2cccc(-c3nnc(-c4ccco4)o3)c2)cc1	84	28	7	94	98	102	x	x	x	x	x	x

Source: PubChem BioAssay
